Laboratory results from publication PMC4336329 (PLoS ONE, 2015).
Hit rate of the full screen: of about 310,000 compounds, about 14,000 (4.5%) showed an effect of 50% or more. Effects have a minus sign here. The sample as a whole holds a higher share of strong results than the screen did.
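Also: peak tail current of the secondary pulse compared with the same well before compound.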

Each compound was assayed against human ether-à-go-go-related gene (hERG) potassium channel (human, UniProt Q12809) (assay: primary screen, population patch clamp on CHO cells stably expressing hERG; higher = less effect of the substance).
Sequence of human ether-à-go-go-related gene (hERG) potassium channel (Q12809 whole entry, looked up): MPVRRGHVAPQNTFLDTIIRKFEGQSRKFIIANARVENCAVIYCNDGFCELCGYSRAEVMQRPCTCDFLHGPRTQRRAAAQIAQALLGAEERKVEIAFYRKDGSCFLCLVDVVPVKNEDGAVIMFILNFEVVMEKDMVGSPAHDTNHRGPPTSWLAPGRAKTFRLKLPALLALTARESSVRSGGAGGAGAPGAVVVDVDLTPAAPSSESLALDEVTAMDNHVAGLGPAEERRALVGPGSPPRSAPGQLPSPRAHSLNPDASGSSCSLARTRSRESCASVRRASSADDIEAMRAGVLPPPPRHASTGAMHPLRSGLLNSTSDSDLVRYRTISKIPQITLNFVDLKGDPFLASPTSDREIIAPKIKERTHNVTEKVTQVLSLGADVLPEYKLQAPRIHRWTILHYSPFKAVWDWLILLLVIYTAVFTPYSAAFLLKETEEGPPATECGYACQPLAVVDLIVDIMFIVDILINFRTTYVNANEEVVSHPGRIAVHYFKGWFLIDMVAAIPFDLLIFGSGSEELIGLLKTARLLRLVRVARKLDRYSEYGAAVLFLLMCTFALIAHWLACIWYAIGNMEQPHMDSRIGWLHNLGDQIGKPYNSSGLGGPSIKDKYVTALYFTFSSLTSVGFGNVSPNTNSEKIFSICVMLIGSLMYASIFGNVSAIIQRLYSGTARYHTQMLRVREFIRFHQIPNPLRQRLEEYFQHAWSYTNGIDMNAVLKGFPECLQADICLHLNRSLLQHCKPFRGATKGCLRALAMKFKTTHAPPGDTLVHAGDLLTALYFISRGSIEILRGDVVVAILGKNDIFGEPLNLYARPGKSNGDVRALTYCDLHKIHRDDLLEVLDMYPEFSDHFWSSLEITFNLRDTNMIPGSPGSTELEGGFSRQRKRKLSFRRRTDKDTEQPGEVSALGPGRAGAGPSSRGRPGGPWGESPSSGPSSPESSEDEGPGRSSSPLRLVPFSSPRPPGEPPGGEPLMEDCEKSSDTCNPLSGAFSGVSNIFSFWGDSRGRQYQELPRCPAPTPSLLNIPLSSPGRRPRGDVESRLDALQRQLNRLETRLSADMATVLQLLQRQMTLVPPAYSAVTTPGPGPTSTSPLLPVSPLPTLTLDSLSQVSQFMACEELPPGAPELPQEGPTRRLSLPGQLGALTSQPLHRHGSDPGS
For `CCn1c(SCC(=O)Nc2ccc(NC(C)=O)cc2)nc2c1c(=O)n(C)c(=O)n2C`, the “hERG current change (%, negative = inhibition) at 10uM” value was 24.7%. With `O=C(CCS(=O)(=O)c1ccc(F)cc1)Nc1nc(-c2ccccn2)cs1` the “hERG current change (%, negative = inhibition) at 10uM” value was -12.6%. With `O=C(CN(C1CCCCC1)S(=O)(=O)c1ccc(Cl)cc1)NCc1ccncc1` the “hERG current change (%, negative = inhibition) at 10uM” value was -69.8%. With `CCN(CCn1cccn1)Cc1cn[nH]c1-c1ccc(-c2ccccc2)cc1` the “hERG current change (%, negative = inhibition) at 10uM” value was 9.21%. `CCCc1cc(NCCCn2ccnc2)n2nc(C)c(-c3ccccc3)c2n1` was tested, and the “hERG current change (%, negative = inhibition) at 10uM” value was -74.9%. In the case of `Cc1ccc(S(=O)(=O)NNC(=O)C2COc3ccccc3O2)cc1C` (centres unmarked), the “hERG current change (%, negative = inhibition) at 10uM” value is reported as 15.2%. With `CN(C)C(CNC(=O)c1cccs1)c1ccco1` (centres unmarked) the “hERG current change (%, negative = inhibition) at 10uM” value was 0.144%. `CCC12CN(C(=O)c3ccc(OC)cc3)CC(CC)(CN(C(=O)c3ccc(OC)cc3)C1)C2=O` was tested, and the “hERG current change (%, negative = inhibition) at 10uM” value was 3.45%. For `Clc1ccc(CN2CCC(c3ccccc3)CC2)cc1`, the “hERG current change (%, negative = inhibition) at 10uM” value was -59.1%. In the case of `Cc1oc(-c2cc(F)ccc2F)nc1CN1CCN(C)C(=O)[C@@H]1C`, the “hERG current change (%, negative = inhibition) at 10uM” value is reported as 8.32%. With `CN(C)Cc1nnnn1-c1cccc(-n2nnnc2CN(C)C)c1` the “hERG current change (%, negative = inhibition) at 10uM” value was 12.3%. For `CC(CN1CCN(c2ccccc2)CC1)c1ccccc1` (centres unmarked), the “hERG current change (%, negative = inhibition) at 10uM” value was -25.5%. For `Cc1ccc2c(c1)C1CN(C)CCC1N2S(=O)(=O)c1cccc(F)c1` (centres unmarked), the “hERG current change (%, negative = inhibition) at 10uM” value was -11.5%. For `CC(C)(C)C(=O)NCCCNc1ccc([N+](=O)[O-])cc1`, the “hERG current change (%, negative = inhibition) at 10uM” value was -24.7%. In the case of `CN(CCc1cnn(C)c1)Cc1cn[nH]c1-c1ccc(-c2ccccc2)cc1`, the “hERG current change (%, negative = inhibition) at 10uM” value is reported as -66.6%. For `CSc1ccccc1C(=O)NC1CCCN(Cc2ccccc2F)C1` (centres unmarked), the “hERG current change (%, negative = inhibition) at 10uM” value was -11.5%. `CCOC(=O)c1c(CSc2ccccc2)n(C)c2cc(Br)c(OCC(O)CNC(CO)(CO)CO)cc12` (centres unmarked) was tested, and the “hERG current change (%, negative = inhibition) at 10uM” value was 2.71%. With `Cc1cccc(C)c1-n1c(C)cc(/C=N/NC(N)=S)c1C` the “hERG current change (%, negative = inhibition) at 10uM” value was 15.6%. In the case of `COc1ccc(NCc2ccsc2)cc1`, the “hERG current change (%, negative = inhibition) at 10uM” value is reported as 2.52%. With `Cl.Fc1ccc(-c2ccc(CNCc3ccccn3)o2)cc1Cl` the “hERG current change (%, negative = inhibition) at 10uM” value was -34.9%. `CC(C)(C)c1ccccc1NC(=S)NC1CCCC1` was tested, and the “hERG current change (%, negative = inhibition) at 10uM” value was 1.41%. For `COC(=O)CSc1nc(N)c(C#N)c(C(C)C)c1C#N`, the “hERG current change (%, negative = inhibition) at 10uM” value was -8.45%. In the case of `COCCn1c(=NC(=O)c2nc3ccccc3s2)sc2cc(S(C)(=O)=O)ccc21`, the “hERG current change (%, negative = inhibition) at 10uM” value is reported as -21%. With `COc1ccc(-c2ccc(/C=N/N3C(=O)C4C5C=CC(C6CC56)C4C3=O)o2)c([N+](=O)[O-])c1` (centres unmarked) the “hERG current change (%, negative = inhibition) at 10uM” value was -58.9%. `COc1cccc(NC(=O)CSc2ccc3nnc(-c4cccnc4)n3n2)c1` was tested, and the “hERG current change (%, negative = inhibition) at 10uM” value was -37.5%. With `Cc1nc2ccccn2c1C(=O)N/N=C/c1ccc(CNC(=O)C(=O)Nc2ccccc2)o1` the “hERG current change (%, negative = inhibition) at 10uM” value was -50.3%. In the case of `COc1ccc(CNC(=O)c2cc(-c3ccccc3O)n[nH]2)cc1`, the “hERG current change (%, negative = inhibition) at 10uM” value is reported as 5.51%. With `CCCCOc1ccc(-c2nnc(N)s2)cc1` the “hERG current change (%, negative = inhibition) at 10uM” value was 2.84%. `O=C(COc1cccc2cccnc12)N/N=C1\SCC(=O)N1Cc1ccccc1` was tested, and the “hERG current change (%, negative = inhibition) at 10uM” value was -44.8%. `CCCCOc1ccc(Nc2cc(Cl)ccc2C(=O)O)cn1` was tested, and the “hERG current change (%, negative = inhibition) at 10uM” value was 23.5%. With `CCC(C)N=CC1=C(O)CC(c2ccccc2)CC1=O` (centres unmarked) the “hERG current change (%, negative = inhibition) at 10uM” value was -4.11%. In the case of `C#CC[N+](C)(C)CCCCCCCCC.[Br-]`, the “hERG current change (%, negative = inhibition) at 10uM” value is reported as -54.9%. In the case of `COC(=O)c1ccc(-c2ccc(/C=N/N3C(=O)C4C5C=CC(CC5)C4C3=O)o2)cc1` (centres unmarked), the “hERG current change (%, negative = inhibition) at 10uM” value is reported as -16.1%. In the case of `COc1ccc(C2c3c(oc4ccccc4c3=O)C(=O)N2CCCN2CCOCC2)cc1` (centres unmarked), the “hERG current change (%, negative = inhibition) at 10uM” value is reported as -7.15%. `COc1ccc(/C=C/C(=O)N2CCC(c3ccccc3)C2)cc1` (centres unmarked) was tested, and the “hERG current change (%, negative = inhibition) at 10uM” value was -47.4%. For `CCN(CC)S(=O)(=O)c1ccc(Cl)c(C(=O)Oc2cccnc2)c1`, the “hERG current change (%, negative = inhibition) at 10uM” value was -36.8%. For `COc1ccc(CNC(=O)CN(Cc2ccccc2)C(=O)CCC(=O)Nc2ccccn2)cc1`, the “hERG current change (%, negative = inhibition) at 10uM” value was -55.9%. `Cc1oc(-c2ccccc2F)nc1CSCC(=O)NC1CC1` was tested, and the “hERG current change (%, negative = inhibition) at 10uM” value was 3.12%. In the case of `COc1ccc(CCNCC(O)COc2ccc(OC)cc2C(C)(C)C)cc1` (centres unmarked), the “hERG current change (%, negative = inhibition) at 10uM” value is reported as -38.8%. With `CCOC(=O)C[N+](C)(C)CCOC1CC2CCC1(C)C2(C)C.[Cl-]` (centres unmarked) the “hERG current change (%, negative = inhibition) at 10uM” value was 10.3%. In the case of `O=C(Nc1c(C(=O)N2CCOCC2)oc2ccccc12)c1ccccc1Cl`, the “hERG current change (%, negative = inhibition) at 10uM” value is reported as 0.111%. For `Cc1ccccc1NC(=O)C1CCN(c2cnccn2)CC1`, the “hERG current change (%, negative = inhibition) at 10uM” value was -14.7%. With `CCCc1cc(=O)c2c(O)cccc2o1` the “hERG current change (%, negative = inhibition) at 10uM” value was 5.41%. With `Cc1ccc(S(=O)(=O)N(C)CC(=O)N2CCN(Cc3ccccc3)CC2)cc1` the “hERG current change (%, negative = inhibition) at 10uM” value was -24.6%. In the case of `CC(C)N(Cc1ccccc1)C(=O)CN1C(=O)COc2ccc(S(=O)(=O)NC3CCCC3)cc21`, the “hERG current change (%, negative = inhibition) at 10uM” value is reported as -36.1%. For `Cc1ccc(CNC(=O)CCn2cc(-c3ccc(C)cc3)nc2-c2ccncc2)cc1`, the “hERG current change (%, negative = inhibition) at 10uM” value was -45.1%. `CS(=O)(=O)N1CCC(C(=O)Nc2cccc(Cl)c2)CC1` was tested, and the “hERG current change (%, negative = inhibition) at 10uM” value was 2.18%. In the case of `COC(C(=O)Nc1ccc(S(=O)(=O)Nc2ccc(F)cc2)cc1)c1ccccc1` (centres unmarked), the “hERG current change (%, negative = inhibition) at 10uM” value is reported as 0.504%. With `Cc1ncccc1C(=O)N1CCCC(C(=O)c2ccc3c4c(cccc24)CC3)C1` (centres unmarked) the “hERG current change (%, negative = inhibition) at 10uM” value was -13.2%. In the case of `Cl.O=C(c1ccco1)N1CCN(C(c2ccc(F)cc2)c2nnnn2Cc2cccs2)CC1` (centres unmarked), the “hERG current change (%, negative = inhibition) at 10uM” value is reported as -57%. With `O=C(NC(=S)N(Cc1ccccc1)Cc1ccccc1)c1ccccc1F` the “hERG current change (%, negative = inhibition) at 10uM” value was 18.5%. For `O=C(CCN1CCCCC1)N=Nc1c(O)[nH]c2ccccc12`, the “hERG current change (%, negative = inhibition) at 10uM” value was 11.3%. `COc1cccc(C(=O)C2CCCN(Cc3cccn3-c3cccnc3)C2)c1` (centres unmarked) was tested, and the “hERG current change (%, negative = inhibition) at 10uM” value was -29%. In the case of `Cc1ccc2nc(N(CCCN(C)C)C(=O)COc3ccc(Cl)cc3)sc2c1.Cl`, the “hERG current change (%, negative = inhibition) at 10uM” value is reported as -8.71%. With `S=C(NCc1ccccn1)Nc1ccc(Cl)cc1Cl` the “hERG current change (%, negative = inhibition) at 10uM” value was 6.07%. In the case of `CCn1c(P(C)(=O)[O-])nc2ccccc21.[Na+]`, the “hERG current change (%, negative = inhibition) at 10uM” value is reported as 8.91%.
